Tested on: ADCK4
Conditions: concentration: 1 μM, replicates: in singlicate; n = 1
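Further: KINOMEscan kinase panel screen.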

| Compound | %Inh |
| --- | --- |
| Cl.c1ccc(-c2ccc3c(Nc4ccc5[nH]ccc5c4)ccnc3c2)nc1 [GW440138] | 38% |
| Nc1n[nH]c2cnc(-c3ccccc3)cc12 [SB-642124] | 24% |
| CN(C)Cc1ccc(-c2ccc3c(Nc4ccc(Oc5ccccn5)cc4)ccnc3c2)o1 [GW567148] | 0% |
| CC(C)(C)c1ccc2nccc(Nc3cccc(O)c3)c2c1 [GW856795] | 41% |
| O=c1[nH]cc(-c2ccc(N3CCOCC3)cc2)c2sc(-c3cn[nH]c3)cc12 [GSK2276055] | 0% |
| O=C(Nc1n[nH]c2cc(-c3ccoc3)ccc12)C1CC1 [SB-738481] | 0% |
| CC(=O)N1CCN(c2ccc(Nc3nccc(-c4sc(C(C)C)nc4-c4cccc(NS(=O)(=O)c5cccc(Cl)c5)c4)n3)cn2)CC1 [GSK1660437] | 72% |
| COc1cc2c(cc1OCCN1CCNCC1)ncc1c3ccc(C#N)cc3[nH]c21 | 5% |
| CNC(=O)c1ccccc1Nc1nc(Nc2ccc(N3CCOCC3)cc2)ncc1Cl.Cl [GSK1576028] | 44% |
| Oc1cc(Nc2ccnc3cc(I)ccc23)ccc1F [GW552771] | 38% |
| COc1cccc(C2=C(Nc3ccc(Cl)c(C(=O)O)c3)C(=O)NC2=O)c1 [SB-390769] | 22% |
| O=C(Nc1cccc(-c2nn3ccccc3c2-c2ccnc(Nc3cccc(F)c3)n2)c1)c1c(F)ccc(F)c1Cl [GSK357952] | 0% |
| O=C(Nc1cccc(Oc2ccc3nc(NC(=O)C4CC4)cn3n2)c1)c1ccccc1C(F)(F)F | 12% |
| CSc1cccc2c(-c3ccncn3)c(-c3ccc(F)cc3)nn12 [GW514786] | 35% |
| Cn1cc(-c2[nH]c3cc(NC(=O)[C@H](N)C4CCCCC4)cc4c3c2C=NNC4=O)cn1 | 0% |
| COc1ccc(CNC(=O)NC2CCN(c3ccnc(Nc4ccc(F)cc4)n3)CC2)cc1 [GSK1379788] | 49% |
| COc1cccc(NC(=O)NC2CCN(c3ccnc(Nc4cc(OC)c(OC)c(OC)c4)n3)C2)c1 (stereo not shown) [GSK1379763] | 59% |

| Compound | %Inh |
| --- | --- |
| O=C(Nc1n[nH]c2nc(-c3ccc(O)cc3)ccc12)C1CC1 [SB-710363] | 0% |
| CN1CCN(CCCNc2nccc(-c3c(-c4ccc(F)cc4)nn4cc(C(F)(F)F)ccc34)n2)CC1 [GW621581] | 97.1% |
| c1ccc(-c2n[nH]cc2Nc2ccnc3ccccc23)nc1 [GW694077] | 51% |
| CCc1ccc(-c2ccc3c(c2)-c2c(cnn2C)S(=O)(=O)N3C)cc1 | 0% |
| NCCCC(NC(=O)c1cc(Br)c(-c2ccnc3[nH]ccc23)s1)c1ccccc1.O=C(O)C(F)(F)F.O=C(O)C(F)(F)F (stereo not shown) [GSK1287544] | 38% |
| Nc1ncc(-c2cccnc2)c2scc(-c3ccc4c(c3)CCN4C(=O)Cc3ccccc3)c12 [GSK683281] | 32% |
| Cl.c1ccc(-c2ccc3c(Nc4ccc5[nH]ncc5c4)ccnc3c2)nc1 [GW440137] | 38% |
| Cc1ccc(C)c(NC(=O)NC2CCN(c3ccnc(Nc4ccc(F)cc4)n3)C2)c1 (stereo not shown) [GSK1379720] | 48% |
| COc1cc(Nc2nccc(-c3c(-c4cccc(NC(=O)c5c(F)cccc5F)c4)nn4ccccc34)n2)cc(OC)c1OC [GSK323521] | 0% |
| Fc1ccc(-c2ncn(C3CCNCC3)c2-c2ccnc(Oc3ccc(-c4ccccc4)cc3)n2)cc1 [SB-245391] | 0% |
| COc1cc(Nc2ncc3c(C)nc(-c4cc5ccccc5[nH]4)n3n2)cc(OC)c1OC [GW869516] | 3% |
| Clc1ccc(-c2nn3ncccc3c2-c2ccnc(Nc3ccc4c(c3)OCCO4)n2)cc1 [GW829116] | 90.4% |
| c1ccc(-c2cnc3nccnn23)cc1 [AH20685] | 17% |
| O=C(Nc1ccccc1F)NC1CCN(c2ccnc(Nc3ccc(F)cc3)n2)CC1 [GSK1379800] | 64% |
| Cc1occc1-c1ncc(OC[C@@H](N)Cc2c[nH]c3ccccc23)cc1-c1ccc2[nH]nc(C)c2c1.O=C(O)C(F)(F)F [GSK682037] | 82% |
| C[C@@H]1CC[C@@H](C(=O)Nc2ccccc2)CN1c1cc(-c2ccc3c(N)n[nH]c3c2)nc(N)n1 [GSK2286062] | 14% |
| COc1cc(Nc2nccc(-c3c(-c4cccc(NC(=O)c5c(F)cccc5F)c4)nn4ncccc34)n2)cc(OC)c1OC [GSK327238] | 93.7% |

Reference: PMC5540273 (PLoS ONE, 2017)
